Hits are enriched below; roughly 6.9% of the tested compounds scored in any of these assays.
HP1b binding inh – HTS for Inhibitors of HP1-beta Chromodomain Interactions with Methylated Histone Tails | Chromobox protein homolog 1 (Homo sapiens), P83916 | AlphaScreen HP1-beta / biotin-H3K9me3 peptide binding | Potency, µM (highest dose often 114 µM), for inactives: at the top dose activity change, negative = inhibition, hits mostly inhibitors | 390,000 tested, 0.56% active | AID 540317, 2011; note: nearly all actives have a fitted effect of over 70% in size
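AlphaScreen: HP1-beta (50 nM) preformed 30 min with biotin-H3(1-18)K9me3 peptide (50 nM) in PBS pH 7.4, 0.01% Tween-20. Compound added for 30 min at RT, then streptavidin donor/nickel chelate acceptor beads (10 ug/mL) for 30 min.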
VDR inhibitor – Inhibitors of the vitamin D receptor (VDR): qHTS. Potency, µM, for the others: max response, negative = inhibition, hits mostly inhibitors. VDR-SRC2-3 peptide fluorescence polarization, 2 h. Vitamin D3 receptor (Homo sapiens), P11473. AID 504847, 2011. 400,000 tested, 0.93% active; note: % is set by controls: 0 for no effect and ±100 for the full control effect
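Reagent solutions, kept cold and dark, are dispensed first; compounds are then pinned in at 23 nl, plates briefly spun, and incubated 2 h at ambient temperature. Inhibition of VDR–SRC2-3 peptide binding is read by fluorescence polarization.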
PLK1 PBD inh – qHTS for Inhibitors of PLK1-PDB (polo-like kinase 1 - polo-box domain): Primary Screen. Plk1 PBD binding of FITC phosphopeptide, fluorescence polarization. 360,000 tested, 2.8% active. Potency, µM, inactives show max response, negative = inhibition, hits mostly inhibitors; note: series mostly up to about 57 µM; % is set by controls: 0 for no effect and ±100 for the full control effect; nearly all actives have a fitted effect of over 65% in size
L3MBTL1 inh-1 – qHTS Assay for the Inhibitors of L3MBTL1; AlphaScreen L3MBTL1–H3K9me1 peptide binding; Potency, µM (highest dose often 57.1 µM), for inactives: top-dose activity, negative = inhibition, most hits filed as inhibitors; 230,000 tested, 0.66% active; AID 485360, 2010; note: % is set by controls: 0 for no effect and ±100 for the full control effect; nearly all actives have a fitted effect of over 60% in size
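AlphaScreen assay: L3MBTL1 (50 nM final) was preincubated 30 min at room temperature with biotinylated H3(1-15)K9me1 peptide (75 nM final), then 30 min with library compounds; streptavidin donor and nickel chelate acceptor beads (10 ug/mL final) added, 30 min dark.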
JMJD2A Tudor inh – qHTS Assay for Inhibitors of JMJD2A-Tudor Domain; Lysine-specific demethylase 4A (Homo sapiens), O75164; AlphaScreen JMJD2A-Tudor / H3K4me3 peptide binding; Potency, µM (series often up to 114 µM), for the others: at the top dose activity change, negative = inhibition, hits mostly inhibitors; 390,000 tested, 4.4% active; AID 504339, 2011; note: % is set by controls: 0 for no effect and ±100 for the full control effect; nearly all actives have a fitted effect of over 50% in size
BAZ2B inh – qHTS Assay for Inhibitors of BAZ2B; Bromodomain adjacent to zinc finger domain protein 2B (Homo sapiens), Q9UIF8; AlphaScreen BAZ2B-H3K14Ac peptide displacement; Potency, µM (highest dose often 114 µM), without a hit: at the highest dose activity change, negative = inhibition, actives largely listed as inhibitors; 360,000 tested, 4.4% active; AID 504333, 2011; note: % is set by controls: 0 for no effect and ±100 for the full control effect; nearly all actives have a fitted effect of over 60% in size
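AlphaScreen displacement: compounds (up to 110uM) incubated 30 min at room temperature with a preformed 50 nM BAZ2B/50 nM biotinylated H3K14Ac peptide complex in PBS pH 7.4 with Tween-20. Donor and acceptor beads at 10 ug/mL final added, 20 min light-protected before reading.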
L3MBTL1 inh-2 – qHTS Assay for the Inhibitors of L3MBTL1: Hit Validation. shares compounds with L3MBTL1 inh-1. Potency, µM, usual class: inhibitors. AID 540279, 2011. 500 tested, 91% active. L3MBTL1 methyl-lysine binding inhibition, biochemical qHTS; note: nearly all actives have a fitted effect of over 70% in size
L3MBTL1 ctr – qHTS Assay for the Inhibitors of L3MBTL1: Hit Validationin AlphaScreen Counterscreen | shares compounds with L3MBTL1 inh-1 | AlphaScreen counterscreen, signal inhibition | Potency, µM (titrated, usually from 57.1 µM), for the others: at the top dose activity change, negative = inhibition, hits mostly inhibitors | 500 tested, under 10 active | AID 602224, 2012; note: 0% is about no effect
* hit, by the source's call; [ ] = another dose, or the depositor's remark. Calls come from the whole dose curve; as a rule, active = well fitted curve in the direction sought with a large enough effect; inconclusive = small, poorly fitted or top-dose-only effect, or another doubt; inactive = no such curve, though single readings can be large; an effect the other way counts as inactive or inconclusive. Potency is the fitted concentration of half-maximal effect.

Results for COCCOc1ccc(C(F)(F)F)cc1NC(=O)c1ccc(C(F)(F)F)cc1 ?
HP1b binding inh: 35%; VDR inhibitor: 6%; PLK1 PBD inh: -8%; L3MBTL1 inh-1: 10%; JMJD2A Tudor inh: -7%; BAZ2B inh: 5%

What do the screens show for `Nc1nc(-c2ccccn2)nc(N)c1Cc1c(F)cccc1Cl`?
HP1b binding inh: 34%; VDR inhibitor: 14%; PLK1 PBD inh: -2%; L3MBTL1 inh-1: 3.5µM*; JMJD2A Tudor inh: 79µM*; BAZ2B inh: 8.9µM*; L3MBTL1 inh-2: 11*; L3MBTL1 ctr: -22%

Results for Cc1c(O)cc2c(c1O)C(=O)CC(c1ccc(O)cc1)O2 (stereo not drawn) ?
HP1b binding inh: -6%; VDR inhibitor: inconclusive; PLK1 PBD inh: -16%; L3MBTL1 inh-1: 4µM*; JMJD2A Tudor inh: inconclusive; BAZ2B inh: 56µM*; L3MBTL1 inh-2: 6.7*; L3MBTL1 ctr: 7%

How did COC(=O)c1c(C)[nH]c(C(=O)C(C)OC(=O)C2CC(=O)N(CCc3ccccc3)C2)c1C (stereo not drawn) do in these assays?
HP1b binding inh: 16%; VDR inhibitor: -3%; PLK1 PBD inh: -20%; L3MBTL1 inh-1: 28µM*; JMJD2A Tudor inh: -13%; BAZ2B inh: 56µM*; L3MBTL1 inh-2: 27*; L3MBTL1 ctr: 5%

What do the screens show for `CCNC(=O)COC(=O)c1cc(-c2ccco2)nc2ccccc12`?
HP1b binding inh: inconclusive; VDR inhibitor: inconclusive; PLK1 PBD inh: inconclusive; L3MBTL1 inh-1: 25µM*; JMJD2A Tudor inh: 56µM*; BAZ2B inh: 50µM*; L3MBTL1 inh-2: 4.2*; L3MBTL1 ctr: 6%

Results for C=CCn1c(SCC(=O)Nc2ccc(C)cc2C)nnc1-c1cccnc1 ?
HP1b binding inh: 44%; VDR inhibitor: 15%; PLK1 PBD inh: -1%; JMJD2A Tudor inh: -5%; BAZ2B inh: 0%

What do the screens show for `C=C(C)c1cc2c(s1)c1cnn(Cc3ccccc3F)c(=O)c1n2C`?
JMJD2A Tudor inh: -22%

Results for CC1=C(C(=O)Nc2ccc(C)cc2C)C(c2ccc[nH]2)n2ncnc2N1 (stereo not drawn) ?
HP1b binding inh: 24%[57 µM]; VDR inhibitor: 0%; JMJD2A Tudor inh: -3%; BAZ2B inh: 5%

What do the screens show for `Cc1ccc(NC(=O)Cn2nnc(-c3nc(-c4ccc(Cl)cc4)no3)c2N)cc1C`?
HP1b binding inh: 28%; VDR inhibitor: 12%; JMJD2A Tudor inh: 9%; BAZ2B inh: -10%

Results for c1ccc2c(c1)N1CCN=C1N2CCN1CCCCC1 ?
HP1b binding inh: 68%; VDR inhibitor: -8%; PLK1 PBD inh: -16%; L3MBTL1 inh-1: -1%; JMJD2A Tudor inh: -16%[11.4 µM]; BAZ2B inh: -35%

What do the screens show for `Cc1ccc(C2CC(=O)N(Cc3ccccc3)c3c2c(C)nn3-c2nc(C)cc(C)n2)cc1` (stereo not drawn)?
HP1b binding inh: 22%; VDR inhibitor: 1%; JMJD2A Tudor inh: -16%; BAZ2B inh: 5%

What do the screens show for `Oc1ccc(C2=Nn3c(nnc3-c3ccco3)SC2)cc1O`?
HP1b binding inh: inconclusive; VDR inhibitor: -20%; PLK1 PBD inh: inconclusive; L3MBTL1 inh-1: 25µM*; JMJD2A Tudor inh: 45µM*; BAZ2B inh: inconclusive; L3MBTL1 inh-2: 9.5*; L3MBTL1 ctr: 5%

Results for COc1ccc(-c2csc3ncnc(N4CCN(c5cccc(OC)c5)CC4)c23)cc1 ?
HP1b binding inh: -2%; VDR inhibitor: -8%; PLK1 PBD inh: -1%; JMJD2A Tudor inh: -29%; BAZ2B inh: -20%

What do the screens show for `Cc1ccccc1Nc1nnc(SCC(=O)NC(=O)NCc2ccco2)s1`?
HP1b binding inh: -5%; VDR inhibitor: -6%; PLK1 PBD inh: -16%; L3MBTL1 inh-1: 28µM*; JMJD2A Tudor inh: inconclusive; BAZ2B inh: -37%; L3MBTL1 inh-2: 9.5*; L3MBTL1 ctr: 8%

How did Cc1ccc2nc(NC(=O)C3CCN(S(=O)(=O)c4cc([N+](=O)[O-])ccc4Cl)CC3)sc2c1 do in these assays?
HP1b binding inh: inconclusive; VDR inhibitor: -19%; PLK1 PBD inh: -9%; L3MBTL1 inh-1: 10µM*; JMJD2A Tudor inh: 40µM*; BAZ2B inh: 35µM*; L3MBTL1 inh-2: 9.5*; L3MBTL1 ctr: -16%

How did Cc1ccc(S(=O)(=O)N2CC3=C(C2)C2CC2(C)C3)cc1 (stereo not drawn) do in these assays?
PLK1 PBD inh: -2%

Results for CCn1c(SC(C)C(=O)O)nc2sc3c(c2c1=O)CCC3 (stereo not drawn) ?
HP1b binding inh: 9%; VDR inhibitor: -16%; PLK1 PBD inh: inconclusive; L3MBTL1 inh-1: 28µM*; JMJD2A Tudor inh: 89µM*; BAZ2B inh: 50µM*; L3MBTL1 inh-2: 3.4*; L3MBTL1 ctr: 2%

Results for Cc1ccc(OCCn2c(-c3ccc(Cl)cc3)nc3ccccc3c2=O)c(C)c1 ?
HP1b binding inh: 40%; VDR inhibitor: -13%; JMJD2A Tudor inh: 9%; BAZ2B inh: 8%

What do the screens show for `CNc1nc(C(=O)O)nc(N2CCOCC2)n1`?
HP1b binding inh: -15%; VDR inhibitor: -13%; PLK1 PBD inh: 0%; L3MBTL1 inh-1: 20µM*; JMJD2A Tudor inh: 4.5µM*; BAZ2B inh: 11µM*; L3MBTL1 inh-2: inconclusive; L3MBTL1 ctr: inconclusive

Results for Cc1nn(-c2ccccc2)c2nc(-c3ccco3)cc(C(=O)O)c12 ?
HP1b binding inh: 9%; VDR inhibitor: 1%; PLK1 PBD inh: inconclusive; L3MBTL1 inh-1: 11µM*; JMJD2A Tudor inh: inconclusive; BAZ2B inh: inconclusive; L3MBTL1 inh-2: 1.1*; L3MBTL1 ctr: 3%

Assay outcomes from PubChem.
